The target of assay [1] is Aldehyde dehydrogenase, mitochondrial (Homo sapiens) (UniProt P05091). Kind of assay: qHTS for Inhibitors of the Aldehyde Dehydrogenase Family (ALDH2) Primary screen (AID 2061308). Further: nearly all actives have a fitted effect of over 55% in size.
The target in assay [2] is Retinaldehyde dehydrogenase 3 (Homo sapiens) (UniProt P47895). The experiment in a line: qHTS for Inhibitors of the Aldehyde Dehydrogenase Family (ALDH1A3) Primary screen (AID 2061315). In general terms: qHTS replaces the single test concentration by a dilution series.

Records with an inconclusive call do not appear. Where a call stands in place of a potency, no number is given. Calls of active or inactive are those of the source. The call rests on the fitted dose curve; in most records, active means well fitted curve in the direction sought with a large enough effect; inconclusive means small, poorly fitted or top-dose-only effect, or another doubt; inactive means no such curve, though single readings can be large; an effect the other way counts as inactive or inconclusive.

Take `Fc1ccc(Nc2nc(-c3ccncc3F)nc3ccccc23)cc1F`: the Potency result in assay [1] and in assay [2] was “inactive” in each case.
For `COc1ccc(C2Nc3ccccc3C(=O)N2Cc2ccccc2)cc1COc1cccc(C)c1` (stereo unspecified), the Potency entry in assay [1] and in assay [2] was “inactive” each time.
For the molecule `Cc1ccc(-c2cc(C(=O)Nc3cccc4ccccc34)c3ccccc3n2)cc1C`, the Potency entry in assay [1] and in assay [2] was “inactive” each time.
Consider `Clc1ccccc1-c1ccc2ncnc(NCc3cccnc3)c2c1`, for which the Potency entry in assay [1] and in assay [2] was “inactive” throughout.
Turning to `Cc1ccc(C(=O)Nc2ccc(S(=O)(=O)Nc3nccs3)cc2)cc1C`, the Potency result in assay [1] and in assay [2] was “inactive” throughout.
In the case of `O=C(NCCc1ccc2c(c1)OCO2)c1cc2sccc2[nH]1`, the Potency entry in assay [1] and in assay [2] was “inactive” throughout.
For `CC(C)(C)NC(=O)Nc1nnc(-c2ccncc2)s1`, the Potency entry in assay [1] and in assay [2] was “inactive” each time.
For `C=C(C)C(=O)O[C@H]1[C@H]2C(=C)C(=O)O[C@@H]2C[C@@H](C)[C@@H]2O[C@@H]2C(=O)[C@](C)(O)[C@@H]1OC(=O)C(=C)C`, the Potency entry in assay [1] and in assay [2] was “inactive” throughout.
Take `Cc1nc(CN=C2NC3=C(C(=O)CCC3)C(c3[nH]ncc3Cl)N2)cs1` (stereo unspecified): the Potency entry in assay [1] and in assay [2] was “inactive” each time.
In the case of `COc1cccc(NC(=O)C(OC(=O)CNC(=O)c2ccccc2)c2ccccc2)c1` (stereo unspecified), the Potency entry in assay [1] and in assay [2] was “inactive” in each case.
As for `CC(C)c1ccccc1-c1nc(NCc2ccc(-c3cccnc3)cc2)c2sccc2n1`, the Potency result in assay [1] and in assay [2] was “inactive” each time.
`CCOc1ccc(COc2ccc(-c3nc4ccccc4[nH]3)cc2)cc1`: the Potency entry in assay [1] and in assay [2] was “inactive” in each case.
Consider `Cc1noc(C)c1-c1ccc2ncnc(NCc3ccc(-c4ccccc4)cc3)c2c1`, for which the Potency result in assay [1] and in assay [2] was “inactive” throughout.
With `FC(F)(F)c1ccccc1-c1nc(NCc2ccc(-c3ccc4ccccc4c3)cc2)c2ccccc2n1`, the Potency entry in assay [1] and in assay [2] was “inactive” each time.
Take `Oc1ccc(CCc2ccccc2F)c2cccnc12`: the Potency entry in assay [1] and in assay [2] was “inactive” in each case.
As to `C[C@@H]1CC[C@]2(C)C(C[C@@H](O)[C@H](O)[C@]23CO3)[C@@]1(C)CCc1ccoc1` (stereo partly specified), the Potency entry in assay [1] and in assay [2] was “inactive” each time.
In the case of `O=C(Nc1nnc(-c2ccncc2)s1)Nc1ccc(Cl)cc1F`, the Potency result in assay [1] and in assay [2] was “inactive” each time.
For the molecule `COc1ccc(C2=Nn3c(nnc3-c3cccc(OC)c3OC)SC2)cc1OC`, the Potency result in assay [1] and in assay [2] was “inactive” each time.
On to `CC1=C(C(=O)Nc2ccon2)C2(CCCC2)N=C(Nc2nc3ccccc3o2)N1`, for which the Potency result in assay [1] and in assay [2] was “inactive” throughout.
As for `CCc1ccc(S(=O)(=O)Nc2cnccc2C(=O)Nc2nc(-c3ccccc3)cs2)cc1`, the Potency result in assay [1] and in assay [2] was “inactive” each time.
With `CC(C)Oc1ccccc1C(=O)Nc1nc(-c2ccccc2)cs1`, the Potency entry in assay [1] and in assay [2] was “inactive” in each case.
`CC(=O)c1ccc(N2CCN(S(=O)(=O)c3ccc4c(c3)CC(=O)N4)CC2)cc1`: the Potency entry in assay [1] and in assay [2] was “inactive” in each case.
With `Cc1ccc(OCCn2c(CCNC(=O)c3cc(F)cc(F)c3)nc3ccccc32)cc1`, the Potency result in assay [1] and in assay [2] was “inactive” in each case.
On to `CCOc1ccc(C(C)CNC(=O)c2cc3sccc3n2Cc2ccccc2)cc1OCC` (stereo unspecified), for which the Potency result in assay [1] and in assay [2] was “inactive” in each case.
With `Cc1cc(NCc2ccc(NC(=O)Cc3ccc(Cl)c(Cl)c3)cc2)no1`, the Potency result in assay [1] and in assay [2] was “inactive” in each case.
With `Cc1nc(CNc2ncnc3ccc(-c4oc(-c5ccccc5)nc4C)cc23)cs1`, the Potency result in assay [1] and in assay [2] was “inactive” throughout.
On to `CS(=O)(=O)c1ccc(C(=O)OCC(=O)N2CCC(Cc3ccccc3)CC2)cc1[N+](=O)[O-]`, for which the Potency entry in assay [1] and in assay [2] was “inactive” in each case.
Turning to `NNC(=O)C(C(=O)OCc1ccccc1)c1ccccc1` (stereo unspecified), the Potency entry in assay [1] and in assay [2] was “inactive” throughout.
Consider `OCc1cn(Cc2ccc(O)c3ncccc23)cn1`, for which the Potency entry in assay [1] and in assay [2] was “inactive” each time.
Turning to `Cc1ccc(NS(=O)(=O)c2ccc3c(c2)CCC(=O)N3)cc1F`, the Potency result in assay [1] and in assay [2] was “inactive” in each case.
Regarding `COc1ccccc1C(=O)Nc1nc(-c2ccccc2)cs1`, the Potency entry in assay [1] and in assay [2] was “inactive” in each case.
As to `O=C(NC1CCCc2c1cnn2-c1ccc(F)cc1F)c1cccs1` (stereo unspecified), the Potency entry in assay [1] and in assay [2] was “inactive” each time.
For `O=C(NC1CCCc2c1cnn2-c1ccc(F)cc1F)c1ccc(C2(C(F)(F)F)N=N2)cc1` (stereo unspecified), the Potency result in assay [1] and in assay [2] was “inactive” in each case.
For the molecule `Cc1cc2c(s1)c1cnn(Cc3ccc(SC(F)(F)F)cc3)c(=O)c1n2C`, the Potency entry in assay [1] and in assay [2] was “inactive” in each case.
Turning to `CCC(CC)C(=O)NCCc1nc2ccccc2n1CCOc1ccc(C)cc1`, the Potency result in assay [1] and in assay [2] was “inactive” in each case.
In the case of `O=C(Nc1nc2cc(C(F)(F)F)ccc2s1)c1ccc(-c2cccc([N+](=O)[O-])c2)o1`, the Potency entry in assay [1] and in assay [2] was “inactive” throughout.
With `Cc1cc(C)nc(NC(=S)N2CCN(C3=Nc4ccccc4Oc4ccccc43)CC2)c1`, the Potency entry in assay [1] and in assay [2] was “inactive” throughout.
Regarding `O=C(CNC(=O)c1ccc([N+](=O)[O-])cc1)OC(C(=O)Nc1cc(C(F)(F)F)ccc1Cl)c1ccccc1` (stereo unspecified), the Potency entry in assay [1] and in assay [2] was “inactive” in each case.
As to `O=S1(=O)N=C(N2CCOCC2)c2ccccc21`, the Potency result in assay [1] and in assay [2] was “inactive” throughout.
For `Cc1nnc(-c2cnn(C)c2N)n1CCc1cccs1`, the Potency result in assay [1] and in assay [2] was “inactive” throughout.
As to `CCOc1ccc(CCNC(=O)c2cnon2)cc1OCC`, the Potency result in assay [1] and in assay [2] was “inactive” in each case.
Take `CCOc1ccc(CCNC(=O)c2ccc(C3(C(F)(F)F)N=N3)cc2)cc1OCC`: the Potency result in assay [1] and in assay [2] was “inactive” in each case.
As to `Cc1cc(N[S+](=O)([O-])c2ccc(NC(=O)Cc3ccc4c(c3)CCO4)cc2)no1`, the Potency entry in assay [1] and in assay [2] was “inactive” each time.

These data come from PubChem BioAssay (NCATS).
